# Experimental data taken from PubChem BioAssay (NCATS).
# Values joined by “and” are separate entries in the source; they are usually repeats but may differ in a detail not shown here. Equal values may be shown once. Results filed as inconclusive are left out. Some compounds were tested as several samples or in several runs, with calls that do not always agree. Active and inactive are the calls of the source. Calls come from the whole dose curve; as a rule, active = well fitted curve in the direction sought with a large enough effect; inconclusive = small, poorly fitted or top-dose-only effect, or another doubt; inactive = no such curve, though single readings can be large; an effect the other way counts as inactive or inconclusive.
# What was measured:
# [1] = Viability qHTS for spleen associated tyrosine kinase inhibitor (SYKi) naive MV4-11 cells (AID 1963823); note: nearly all actives have a fitted effect of over 40% in size
# How it was run: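 qHTS, SYK inhibitor-naive MV4-11; 500 cells/well; 72 hr compound exposure, 37 C; CellTiter-Glo added, 10 min RT; luminescence read.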
# [2] = Viability qHTS for spleen associated tyrosine kinase inhibitor (SYKi) drug resistant MV4-11 cells (AID 1963824); note: nearly all actives have a fitted effect of over 35% in size
# How it was run: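 CellTiter-Glo luminescence, read 10 min after reagent addition, reports viability after a 72 hr compound exposure. Cells are an MV4-11 line made resistant to SYK inhibition, seeded at 500 per well onto compound-containing plates.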
# [3] = Quantitative highthroughput screen to assess conditional lethalithy of NOMO1 cells grown in RPMI1640 with untreated serum (RPMI+s) (AID 1963876); note: nearly all actives have a fitted effect of over 35% in size;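 for Viability: 100% = DMSO wells and 0% = empty wells without cells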
# How it was run: (§1)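 Each medium arm—HPLM with 10% dialyzed FBS, or RPMI1640 with 5 mM glucose and 10% untreated or dialyzed FBS—was screened against an 11-point, 3-fold compound titration for 48 h at 37 °C, with CellTiter-Glo luminescence as endpoint.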
# [4] = Cellular viability qHTS for adrenocortical cancer (ACC) cell line SW-13 (AID 1963989); settings: SW-13 ACC cells viability, CellTiter-Glo, 48 h; activity (max response): stronger effect = lower value; note: nearly all actives have a fitted effect of over 65% in size;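 for activity (max response): cells grown in serum-free medium with ITS supplement; % is set by controls: 0 for no effect and ±100 for the full control effect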
# How it was run: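 48 h treatment, SW-13 in ITS/DMEM serum-free; doses up to 46 uM; readout CellTiter-Glo luminescence; curve fit four-parameter logistic.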
# [5] = Cellular viability qHTS for adrenocortical cancer (ACC) cell line NCI-H295R (AID 1963990); note: nearly all actives have a fitted effect of over 60% in size
# How it was run: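 Compound titrations (up to 46 uM final) are applied to NCI-H295R cultures for 48 h at 37C. Viable cell number is estimated by CellTiter-Glo signal, normalised to DMSO and doxorubicin controls.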
# [6] = Quantitative highthroughput screen to assess conditional lethalithy of NOMO1 cells grown in RPMI1640 with dialyzed fetal bovine serum (RPMI+ds) (AID 1963877); note: nearly all actives have a fitted effect of over 30% in size;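 for Viability: series mostly up to about 46 µM; 100% = DMSO control wells and 0% = empty wells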
# How it was run: as §1
# [7] = Quantitative highthroughput screen to assess conditional lethalithy of NOMO1 cells grown in Human Plasma-Like Medium with dialyzed fetal bovine serum (HPLM+ds) (AID 1963878); note: nearly all actives have a fitted effect of over 35% in size;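 for Viability: 100% = DMSO wells and 0% = empty wells on each plate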
# How it was run: as §1
# [8] = Quantitative highthroughput screen to assess conditional lethalithy of P12 Ichikawa cells grown in Human Plasma-Like Medium with dialyzed fetal bovine serum (HPLM+ds) (AID 1963879); settings: Potency: viability; note: nearly all actives have a fitted effect of over 35% in size; for Viability: series mostly up to about 46 µM
# How it was run: as §1
# [9] = Quantitative highthroughput screen to assess conditional lethalithy of P12 Ichikawa cells grown in RPMI1640 with dialyzed fetal bovine serum (RPMI+ds) (AID 1963880); settings: Potency: P12-Ichikawa viability; note: nearly all actives have a fitted effect of over 35% in size;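 for Viability: 100% = DMSO wells and 0% = empty wells on each plate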
# How it was run: as §1
# [10] = Quantitative highthroughput screen to assess conditional lethalithy of P12 Ichikawa cells grown in RPMI1640 with untreated serum (RPMI+s) (AID 1963881); settings: Potency: viability; note: nearly all actives have a fitted effect of over 35% in size;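 for Viability: series mostly up to about 46 µM; 100% = DMSO wells and 0% = empty wells without cells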
# How it was run: as §1
# [11] = Quantitative highthroughput screen to assess conditional lethalithy of SEM cells grown in Human Plasma-Like Medium with dialyzed fetal bovine serum (HPLM+ds) (AID 1963882); note: nearly all actives have a fitted effect of over 35% in size; for Viability: series mostly up to about 46 µM
# How it was run: as §1
# [12] = Quantitative highthroughput screen to assess conditional lethalithy of SEM cells grown in RPMI1640 with unreated serum (RPMI+s) (AID 1963883); note: nearly all actives have a fitted effect of over 35% in size;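 for Viability: 100% = DMSO wells and 0% = empty wells without cells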
# How it was run: as §1
# [13] = Quantitative highthroughput screen to assess conditional lethalithy of SEM cells grown in RPMI1640 with dialyzed fetal bovine serum (RPMI+ds) (AID 1963884); note: nearly all actives have a fitted effect of over 35% in size;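 for Viability: series mostly up to about 46 µM; 100% = DMSO control wells and 0% = empty wells without cells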
# How it was run: as §1
# Potency is the fitted concentration of half-maximal effect.
Compound,Potency [1],Potency [2],Potency [3],Potency [4],Potency [5],Potency [6],Potency [7],Potency [8],Potency [9],Potency [10],Potency [11],Potency [12],Potency [13],activity (max response) [4]
CNC1CCC(N(Cc2cccc(-c3ccncc3)c2)C(=O)c2sc3c(F)ccc(F)c3c2Cl)CC1 (stereo not drawn),2.63 µM (active) and 8.2 µM (active),8.33 µM (active) and 7.31 µM (active),inactive,10 µM (active),7.08 µM (active),,,,,,,,,
COc1ccc(F)c(F)c1C(=O)c1cnc(NC2CCN(S(C)(=O)=O)CC2)nc1N,651 nM (active),580 nM (active) and 742 nM (active),,3.55 µM (active),3.16 µM (active),6.62 µM (active),4.18 µM (active),20.9 µM (active),11.8 µM (active),11.8 µM (active),4.69 µM (active),4.18 µM (active),5.9 µM (active),
CO[C@@H]1C(N(C)C(=O)c2ccccc2)C[C@H]2O[C@]1(C)n1c3ccccc3c3c4c(c5c6ccccc6n2c5c31)C(=O)NC4=O (stereo partly drawn),148 nM (active),332 nM (active),14.8 µM (active),,inactive,,,,,,4.69 µM (active),1.87 µM (active),,
CC[C@@]1(O)C(=O)OCc2c1cc1n(c2=O)Cc2cc3c(CN(C)C)c(O)ccc3nc2-1,59.6 nM (active) and 58 nM (active),33.2 nM (active),,0.562 µM (active),,0.526 µM (active),0.332 µM (active),0.105 µM (active),0.0743 µM (active),0.0743 µM (active),0.166 µM (active),0.0935 µM (active),0.105 µM (active),
CN1CCC(=C2c3ccccc3CCc3sccc32)CC1,14800 nM (active),18600 nM (active),inactive,,,,,,,inactive,,inactive,,
CC(C)(O)c1cc2nc(-c3cnc(N)nc3)nc(N3CCOCC3)c2s1,580 nM (active),1160 nM (active),1.87 µM (active),1.26 µM (active),1 µM (active),,,0.935 µM (active),,,,,,
CC(C)C(=O)Nc1ncc(-c2cc(C(F)F)nn2-c2c(Cl)cccc2Cl)s1,18600 nM (active),13000 nM (active),inactive,,22.4 µM (active),,,,,,,,,
Cn1cnc(=N)c2[nH]cnc21,inactive,inactive,,,inactive,6.62 µM (active),4.69 µM (active),7.43 µM (active),7.43 µM (active),7.43 µM (active),3.32 µM (active),2.35 µM (active),3.32 µM (active),5.87% (inactive)
O=C(Nc1ncc(SCCN2CCCC2)s1)[C@]1(c2ccc(S(=O)(=O)C3CC3)cc2)C[C@@H]1C1CCCCC1,2590 nM (active),2590 nM (active),,,,23.5 µM (active),18.7 µM (active),,,,,,,
N#Cc1c(NC(=O)c2cccc3ccccc23)sc2c1CCCC2,116 nM (active),186 nM (active),0.935 µM (active),0.282 µM (active),0.562 µM (active),,,0.59 µM (active),,0.662 µM (active),0.469 µM (active),0.418 µM (active),0.372 µM (active),
CCc1ccc(OCc2ccccc2C(=O)Nc2ccc3nc(C)cc(N)c3c2)cc1,1660 nM (active),2090 nM (active),,5.01 µM (active),5.62 µM (active),8.33 µM (active),3.32 µM (active),9.35 µM (active),14.8 µM (active),13.2 µM (active),3.72 µM (active),10.5 µM (active),10.5 µM (active),
Cc1cccc(-c2[nH]c(C(C)(C)C)nc2-c2ccc3nccnc3c2)n1,20.9 µM (active) and 3.26 µM (active),18.6 µM (active) and 1.3 µM (active),inactive,,inactive,,,,inactive,,,20.9 µM (active),18.7 µM (active),
C[C@@H](NCCCc1cccc(C(F)(F)F)c1)c1cccc2ccccc12,10600 nM (active),13.3 µM (active) and 7.42 µM (active),,20.6 µM (active) and 25.1 µM (active),5.17 µM (active) and 8.91 µM (active),inactive,inactive,inactive,inactive,inactive,inactive,inactive,inactive,
CC(C(=O)O)c1ccc2c(c1)CC(=O)c1ccccc1S2 (stereo not drawn),inactive,inactive,7.43 µM (active),,inactive,,,,10.5 µM (active),9.35 µM (active),inactive,inactive,inactive,-16.4% (inactive) and 14.9% (inactive)
CCCCCCCCCCCCCCCCCCCCCCO,inactive,inactive,,,,inactive,inactive,inactive,inactive,inactive,inactive,inactive,inactive,-13.9% (inactive)
COc1ncc(-c2ccc3c(Nc4cc(Oc5cc(F)cc(F)c5)cc(C(=O)O)c4)c(S(=O)(=O)NC4CC4)cnc3c2)c(OC)n1,inactive,inactive,,,inactive,inactive,inactive,inactive,inactive,inactive,inactive,inactive,inactive,

Compound,Potency [1],Potency [2],Potency [3],Potency [4],Potency [5],Potency [6],Potency [7],Potency [8],Potency [9],Potency [10],Potency [11],Potency [12],Potency [13],activity (max response) [4]
C=CC(=O)Nc1cc2c(Nc3ccc(F)c(Cl)c3)ncnc2cc1C#CC(C)(C)N1CCN(C)CC1,590 nM (active),517 nM (active),,3.16 µM (active),3.16 µM (active),5.26 µM (active),5.26 µM (active),5.26 µM (active),5.26 µM (active),5.9 µM (active),2.96 µM (active),2.96 µM (active),3.32 µM (active),
COc1ccc2c(Oc3ccc(NC(=O)c4c(C)n(CC(C)(C)O)n(-c5ccccc5)c4=O)nc3)ccnc2c1,166 nM (active),332 nM (active),inactive,,inactive,,,inactive,,,,,,-3.94% (inactive)
NC(=O)NO,inactive,inactive,,,inactive,4.18 µM (active),2.96 µM (active),9.35 µM (active),9.35 µM (active),16.6 µM (active),3.72 µM (active),4.18 µM (active),4.18 µM (active),10.6% (inactive) and 4% (inactive)
CCC[C@H](N[C@@H](C)C(=O)N1[C@@H]2CCCC[C@H]2C[C@H]1C(=O)O)C(=O)OCC,inactive,inactive,13.2 µM (active),,inactive,,,inactive,,,inactive,inactive,inactive,2.75% (inactive)
CC(=O)O[C@H]1C(=O)[C@@]2(C)C([C@H](OC(=O)c3ccccc3)[C@]3(O)C[C@H](OC(=O)[C@H](O)[C@@H](NC(=O)c4ccccc4)c4ccccc4)C(C)=C1C3(C)C)[C@]1(OC(C)=O)CO[C@@H]1C[C@@H]2O (stereo partly drawn),5.1 nM (active) and 8.3 nM (active),3.6 nM (active) and 7.4 nM (active),0.0013 µM (active),,0.1 µM (active),,,,,,,,,
C[C@@H]1COC(Nc2ccc3ncnc(Nc4ccc(OCc5nccs5)c(Cl)c4)c3c2)=N1,4110 nM (active),2910 nM (active),inactive,15.8 µM (active),28.2 µM (active),,,,18.7 µM (active),,,,,
COc1cc2c(cc1-c1c(C)noc1C)ncc1[nH]c(=O)n([C@H](C)c3ccccn3)c12,206 nM (active),259 nM (active),3.32 µM (active),,,,,5.9 µM (active),,,1.87 µM (active),1.87 µM (active),1.48 µM (active),-16.6% (inactive)
O=C(NC[C@H](O)CO)c1ccncc1Nc1ccc(I)cc1F,235 nM (active),166 nM (active),0.469 µM (active),,31.6 µM (active),,,inactive,,,,,,
c1cncc(CN2CCC(n3ncc4c(N5CCOCC5)nc(-c5ccc6[nH]ccc6c5)nc43)CC2)c1,1.03 µM (active) and 1.32 µM (active),1.84 µM (active) and 1.86 µM (active),16.6 µM (active),,3.55 µM (active),,,,13.2 µM (active),13.2 µM (active),,14.8 µM (active),14.8 µM (active),-29.6% (inactive)
C[C@H]1c2cccc(O)c2C(O)=C2C(=O)[C@]3(O)C(O)=C(C(N)=O)C(=O)[C@@H](N(C)C)[C@@H]3[C@@H](O)[C@@H]21,inactive and 16.6 µM (active),14800 nM (active),,,inactive,inactive,inactive,inactive,16.6 µM (active),18.7 µM (active),inactive,inactive,,-2.36% (inactive) and -5.39% (inactive)
Cc1cnc(C(=O)NCCc2ccc(S(=O)(=O)NC(=O)NC3CCCCC3)cc2)cn1,inactive,inactive,inactive,,inactive,,,,,,inactive,inactive,,
CN1C(C(=O)Nc2ccccn2)=C(O)c2sc(Cl)cc2S1(=O)=O,inactive,16600 nM (active),,,inactive,inactive,inactive,inactive,inactive,inactive,inactive,inactive,inactive,-21.7% (inactive)
Cc1ccc(C(=O)N(CCCN)[C@@H](c2oc3cc(Cl)ccc3c(=O)c2Cc2ccccc2)C(C)C)cc1,10.5 nM (active),8.3 nM (active),inactive,0.0141 µM (active),0.316 µM (active),,,,,inactive,inactive,inactive,inactive,
COCCOC(=O)C1=C(C)NC2=C(C(=O)CC(c3ccccc3OC)C2)C1c1cccc(O)c1 (stereo not drawn),2.95 µM (active) and 4.11 µM (active),2.35 µM (active) and 5.8 µM (active),,,,inactive,,,,,,,,
CCc1nc(N)nc(N)c1-c1ccc(Cl)cc1,3760 nM (active),3.76 µM (active) and 2.63 µM (active),inactive,1.46 µM (active) and 3.98 µM (active),2.59 µM (active) and 1.78 µM (active),,,1.87 µM (active),,10.5 µM (active),,inactive,,
